Only a selection was taken, and hits are over-represented in it overall.
CHX counter – counter-screen hit for Shiga toxin inhibitors, cycloheximide; cell reporter, cycloheximide protein synthesis inhibition counterscreen; max response, %; 300,000 tested, 12% active; in the data active = max response mostly above about 13%, no sharp cut-off; inactive = mostly below about 14%; also: read at 38.3 µM for the half of the compounds with a filed dose
Sm TGR inh – blocks Schistosoma mansoni thioredoxin glutathione reductase; purified TGR, DTNB reduction, TNB absorbance 405 nm; Q962Y6; AID 485364; 360,000 tested, 3% active; Potency, µM (highest dose often 114 µM), actives largely listed as inhibitors; also: nearly all actives have a fitted effect of over 60% in size
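First, TGR (20 nM dispensed) and NADPH were mixed with compound. Second, a 15 min room-temperature incubation followed. Third, further NADPH and then DTNB were added to start the reaction. Finally, TNB absorbance was monitored kinetically.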
Shiga toxin inh – blocks Shiga toxin action in Vero cells; Vero cells, Shiga toxin protein synthesis inhibition reporter; inhibition, % at 38.7 µM; 290,000 tested, 9.2% active; AID 2315; in the data active = inhibition mostly above about 28%, no sharp cut-off; inactive = mostly below about 43%
LmPK inh – blocks Leishmania mexicana pyruvate kinase activity; purified LmPK, Kinase-Glo ATP luminescence, 1 h; 290,000 tested, 0.37% active; Potency, µM (titrated, usually from 57.5 µM), usual class: inhibitors
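qHTS format; LmPK 0.1 nM; substrates PEP 0.5 mM and ADP 0.1 mM. One-hour room-temperature incubation, then coupled luciferase luminescence; 0.5 nM enzyme wells mark activation.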
Giardia FBPA inh – inhibitors of Giardia lamblia fructose-1,6-bisphosphate aldolase; A8B2U2; purified Giardia FBPA; Potency, µM (top dose mostly 59.6 µM), hits mostly inhibitors; 290,000 tested, 0.71% active; also: nearly all actives have a fitted effect of over 55% in size
Target sequence (A8B2U2 whole entry, looked up): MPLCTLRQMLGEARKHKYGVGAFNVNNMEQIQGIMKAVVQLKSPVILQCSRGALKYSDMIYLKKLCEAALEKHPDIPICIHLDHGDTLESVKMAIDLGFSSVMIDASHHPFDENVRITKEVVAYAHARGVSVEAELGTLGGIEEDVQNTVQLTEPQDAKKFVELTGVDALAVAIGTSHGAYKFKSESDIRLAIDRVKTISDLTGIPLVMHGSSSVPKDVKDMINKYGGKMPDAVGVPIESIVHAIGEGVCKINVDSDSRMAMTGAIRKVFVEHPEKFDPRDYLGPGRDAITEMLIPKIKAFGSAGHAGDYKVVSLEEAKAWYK
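Giardia FBPA (40 nM reagent) was preincubated 10 min at RT with compound (up to 57.5 uM final), then substrate plus GAPDH/TPI/NAD/arsenate coupling system with diaphorase/resazurin was added; resorufin fluorescence (525/598 nm) was read after 20 min.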
TbPYK inhibitor – inhibitors of Trypanosoma brucei pyruvate kinase. Q57TT1. TbPYK enzyme, Kinase-Glo Plus ATP luminescence, 45 min. Potency, µM (series often up to 76.8 µM), hits mostly inhibitors. 410,000 tested, 0.12% active. AID 624173; also: nearly all actives have a fitted effect of over 50% in size
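Assay buffer: 50 mM TEA pH 7.2, 100 mM KCl, 10 mM MgCl2, 0.05% BSA, 0.01% Tween-20. Pyruvate kinase from T. brucei plus substrate met compound, then ADP (130 uM final). Luminescence was read post 45 min RT.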
Each line names hits and unclear results; the compound was inactive in the other large screens. Unless noted, calls follow the shape of the dose curve; as a rule, active = well fitted curve in the direction sought with a large enough effect; inconclusive = small, poorly fitted or top-dose-only effect, or another doubt; inactive = no such curve, though single readings can be large; an effect the other way counts as inactive or inconclusive.

O=[N+]([O-])c1ccccc1CNCCCCCO	Sm TGR inh 50µM (no result: CHX counter, Shiga toxin inh, LmPK inh, Giardia FBPA inh)
COc1ccc(NC(=O)COC(=O)CNS(=O)(=O)c2ccccc2)cc1OC	none
COc1cc(/C=N\NC(=O)OC(C)(C)C)ccc1OC(=O)c1ccco1	Shiga toxin inh 82
Cc1ccc(S(=O)(=O)N(C)C)cc1NC(=O)CCc1ccccc1	none
Cc1cc(O)c(C(c2ccccc2Cl)N2CCCCC2)c(=O)n1Cc1ccco1 (centres undefined)	Sm TGR inh 4.47µM (no result: CHX counter, Shiga toxin inh, LmPK inh, Giardia FBPA inh)
CC(=O)Nc1ccc2c(c1)OCCOCCOc1cc(NC(C)=O)ccc1OCCOCCOCCO2	none (no result: TbPYK inhibitor)
O=C(O)COc1ccccc1/C=N/NC(=O)CSc1nc2ccccc2s1	none
CC(C)(C)OC(=O)C[C@H]1C/C=C\C[C@H](CC(=O)N(CCO)Cc2ccccc2)C(=O)N[C@H](C(C)(C)C)COC1=O	none (no result: CHX counter, Sm TGR inh, Shiga toxin inh, LmPK inh, Giardia FBPA inh)
COc1cc(-c2noc(-c3ccc(NCc4ccco4)c([N+](=O)[O-])c3)n2)cc(OC)c1OC	none (no result: CHX counter, Shiga toxin inh, LmPK inh, Giardia FBPA inh)
N/C(=N\O)c1ccc(Cl)cc1Cl	none
C/C(=N\NC(=O)C1=NNC(=O)C1C)c1cccs1 (centres undefined)	CHX counter 34, Shiga toxin inh 90
CCOC(=O)c1cnc(-n2nc(C)cc2C)nc1N(C)C	CHX counter 18, Shiga toxin inh 48
Cc1nc2ccccc2nc1CN1CCN(Cc2ccc(F)c(F)c2)C(CCO)C1 (centres undefined)	Sm TGR inh 14µM
CCOc1ccc(NC(=O)Nc2ccon2)cc1	CHX counter 39, Shiga toxin inh 58
O=C(CSc1ccc2c(c1)OCCO2)Nc1ccc(Br)cc1	none
CC(=O)Nc1ccc(NC(=O)CSc2cn(CC(=O)N(C(C)C)C(C)C)c3ccccc23)cc1	none (no result: CHX counter, Shiga toxin inh, LmPK inh, Giardia FBPA inh)
COc1ccccc1CCn1c(=O)c(-c2cccc(Cl)c2)nc2cncnc21	none (no result: CHX counter, Sm TGR inh, Shiga toxin inh, LmPK inh, TbPYK inhibitor)
O=C(c1cccc(F)c1)N1CCN(Cc2ccc3c(c2)OCO3)CC1	Giardia FBPA inh inconclusive (no result: Shiga toxin inh)
COc1ccccc1-n1c(CNC(=O)COc2ccccc2)n[nH]c1=S	LmPK inh inconclusive, TbPYK inhibitor inconclusive
Cc1cc(Nc2ccc(C)c(Cl)c2)n2nc(Cc3ccccc3)nc2n1	none (no result: CHX counter, Shiga toxin inh, LmPK inh, Giardia FBPA inh)
O=[N+]([O-])c1cccn2cc(-c3ccc(Br)cc3)nc12	CHX counter 44, Shiga toxin inh 67
Cc1ccc(NC(=O)Cn2nc3c(cc2=O)CCCC3)cc1Cl	none (no result: CHX counter, Shiga toxin inh, LmPK inh, Giardia FBPA inh)
CCCC(=O)Nc1nc2c(ncn2[C@@H]2O[C@H]3COP(=O)(O)O[C@@H]3[C@@H]2OC(=O)CCC)c(=O)[nH]1	none (no result: Sm TGR inh, LmPK inh, TbPYK inhibitor)
O=[N+]([O-])c1ccc(O)c(C=Nc2cccc3ncccc23)c1	Sm TGR inh inconclusive, Giardia FBPA inh inconclusive
Cc1cc(C(C)(C)C)ccc1OCCn1ccnc1	none
O=C(CSc1nnc(-c2cccs2)o1)N1CCOCC1	none
Cc1ccc(S(=O)(=O)Nc2ccc(-c3ccc(N4CCCCCC4)nn3)cc2)c(C)c1	none (no result: CHX counter, Shiga toxin inh, LmPK inh, Giardia FBPA inh)
CCc1ccc(-n2c(=O)c3sc4ccccc4c3n(Cc3cccc(F)c3)c2=O)cc1	none (no result: CHX counter, Shiga toxin inh, LmPK inh, Giardia FBPA inh)
COc1cccc(CN2CCN(Cc3ccc4c(NC(C)=O)cccc4n3)CC2CCO)c1 (centres undefined)	Sm TGR inh 20µM
Cc1cc(C(=O)COC(=O)c2cccc(S(=O)(=O)N(C)C)c2)c(C)n1CC1CCCO1 (centres undefined)	none (no result: CHX counter, Shiga toxin inh, LmPK inh, Giardia FBPA inh)
CCOc1cccc(OCCOCCN(C)C)c1	Shiga toxin inh 52
O=C(Nc1ccc(F)cc1)c1sccc1SCc1cccc(C(F)(F)F)c1	none
C/C(=C\C(=O)c1ccccc1)Nc1ccc(Br)c(Cl)c1	CHX counter 23 (no result: Giardia FBPA inh)
O=C1c2ccccc2C(=O)N1CCC(c1ccc(F)cc1)c1ccco1 (centres undefined)	Sm TGR inh 39.8µM
COC(=O)c1ccc2nc(-c3ccc(S(C)(=O)=O)cc3)cn2c1	CHX counter 59

From PubChem
